Not all results are given here.
aSyn 5UTR act: Activators working through SNCA 5'UTR binding (MLPCN); alpha-synuclein 5'UTR reporter, activators screen; activity score, % (tested at 7.5 µM), hits read low; 300,000 compounds, 7.1% hits; AID 1814; in the data active = activity score below about -60%
The depositor's hits bear a star.

SMILES | aSyn 5UTR act
N#Cc1cnc2nc(SCc3ccccc3)nn2c1 | -149.4*
O=C(Nc1ccc(F)cc1F)c1cccc(C(=O)Nc2ccc(F)cc2F)n1 | 86.7
Cc1ccc(NC(=O)C(=O)C2C(=O)Nc3ccccc32)cc1 (stereo unspecified) | -77.4*
COc1ccc(/C=C/c2ccncc2)cc1 | -96.2*
COC(=O)c1ccc(NC(=O)Nc2ccc(F)cc2)cc1 | -140.6*
Cc1ccoc1C(=O)Nc1ccc(CC(=O)O)cc1 | 83.9
Brc1ccccc1-c1nnc(-c2cccnc2)o1 | -106.5*
Cc1cc(Br)ccc1OCC(=O)NC1CCCC1 | -66.3*
CC1(C)CC(=O)c2c(O)cc(OCc3ccc([N+](=O)[O-])cc3)cc2O1 | -150.5*
C/C(=N\NC(=O)COc1ccccc1[N+](=O)[O-])c1cccs1 | -146.2*
NC(=O)N/N=C/c1ccc(OCc2cccc(Cl)c2)cc1 | -72.8*
CC(C)c1ccc(-c2nc3ccccc3s2)cc1 | 98.5
Cc1ccc(OCC(=O)Nc2ccon2)c([N+](=O)[O-])c1 | -91.3*
CCOc1ccc(NC(=O)c2cc3ccccc3cc2OC)cc1 | -133.3*
Nc1ccc2oc(-c3ccccc3Cl)nc2c1 | 56.6
CN1CCN(/N=C/c2ccc(Br)cc2)CC1 | -118.1*
Cc1ccccc1-n1c(C)cc(/C=N/Nc2ccc([N+](=O)[O-])cn2)c1C | -75.8*
CCCC(=O)Nc1nc(-c2ccc(OC)cc2)cs1 | -123.2*
Cc1ccnc(NC(=O)c2cccs2)c1 | -117.8*
c1ccc(-c2nnsc2Sc2ccccn2)cc1 | -90.6*
COc1ccc(OC)c2sc(N(CCN(C)C)C(=O)/C=C/c3cccs3)nc12 | 54.1
COc1cccc(-c2cc3nc(-c4ccccc4)cc(=O)n3[nH]2)c1 | -167.0*
COc1ccc(Cl)c2c1[nH]c1nc(SCc3ccccn3)nnc12 | -105.7*
CCOC(=O)N/N=C\c1ccc(OC/C=C/c2ccccc2)cc1 | -73.4*
Nc1nn(-c2ccccc2)c(N)c1N=Nc1ccccc1 | -105.6*
SMILES | aSyn 5UTR act
O=C(Nc1ccc(Cl)cc1)c1ccc(Br)cc1F | -123.5*
Cc1cccc(NC(=O)c2ccc3c(c2)CCN3S(C)(=O)=O)c1 | -202.6*
Cc1ccc(NC(=S)c2ccc(N(C)C)cc2)cc1 | 54.9
COc1ccc(-c2csc(NC(=O)c3ccccc3F)c2C(=O)O)cc1 | -89.5*
CCOC(=O)N1CCN(C(=O)CCSc2ccccc2)CC1 | -108.4*
COc1cccc(OC)c1-c1nn2c(-c3ccco3)nnc2s1 | -77.9*
CCOc1cc(/C=N/Nc2ncnc(Cl)c2N)ccc1O | -88.9*
Cn1c(C(=O)NC2CCCCC2)cc2c(=O)n3ccccc3nc21 | -134.4*
Clc1ccccc1N=C1NN=C(c2cccs2)CS1 | -160.1*
COc1ccc(CN=Cc2[nH]c3ccc(Br)c(Cl)c3c2O)cc1 | -77.7*
CCOC(=O)c1ccc(NC(=O)c2cnccn2)cc1 | -66.5*
CCCCOc1ccc(/C(N)=N/O)cc1 | -73.2*
CCS(=O)(=O)c1ccc2oc(Nc3ccccc3Br)nc2c1 | -108.4*
CC(=O)c1cccc(OCc2cc(C(=O)N(C)Cc3cnccn3)no2)c1 | -85.4*
Cc1cnn(-c2cc(Oc3ccccc3)ncn2)c1 | -216.2*
CN(C)CCCNc1c2ccccc2nc2ccccc12 | 70.8
CC1=NN(C(N)=S)C(=O)C1N=Nc1cccc(Cl)c1C (stereo unspecified) | -184.3*
Cc1ccc(-n2nc3ccc(NC(=O)/C=C/c4ccco4)cc3n2)cc1 | -201.8*
O=C(Nc1ccccn1)c1ccc(Br)s1 | -190.7*
Cc1cccc2cc(/C=N/Nc3ccc(C(=O)O)cc3)c(Cl)nc12 | -196.6*
Cc1ccc(-c2cc(-c3cccs3)[nH]n2)c(O)c1 | -127.7*
Cc1cc(C)n(C(=O)c2cc3sccc3[nH]2)n1 | -82.0*
Cc1ccc(-c2ccc3c(c2)S(=O)(=O)c2ccccc2C3=O)cc1 | -156.4*
CN1N=C2c3ccccc3CCC2C1c1ccc(F)cc1 (stereo unspecified) | -109.6*
COc1ccc(/C(N)=N/OC(=O)c2ccc3c(c2)OCO3)cc1OC | -87.1*
SMILES | aSyn 5UTR act
Cc1ccc2nc(N(CCCN(C)C)C(=O)c3cc(-c4cccs4)nc4ccccc34)sc2c1 | 67.1
CC(=O)Nc1nc2cc3c(cc2s1)OCO3 | -99.8*
Oc1ccccc1-c1cc(-c2cccc(F)c2)n[nH]1 | -233.9*
CCC(=O)Nc1cccc(-c2csc(-c3ccccc3)n2)c1 | -121.3*
C/C(=N/NC(=O)c1cccc(N2CCCC2=O)c1)c1ccncc1 | -166.1*
Cc1[nH]n(-c2ccccc2)c(=O)c1N=Nc1ccccc1 | -182.3*
O=C(Nc1cccc(-c2cn3ccccc3n2)c1)c1cnccn1 | -87.3*
O=C1COc2ccc(OCc3ccc(F)cc3)cc21 | -99.8*
Oc1ccccc1N1CCN(c2ccc3ccccc3n2)CC1 | -137.9*

Screening results (PubChem)
